According to PubChem BioAssay (NCATS):
Inconclusive results are not listed. The source made the active and inactive calls. Unless noted, the call rests on the fitted dose curve; in most records, active means well fitted curve in the direction sought with a large enough effect; inconclusive means small, poorly fitted or top-dose-only effect, or another doubt; inactive means no such curve, though single readings can be large; an effect the other way counts as inactive or inconclusive.

Assays:
[1] = P-glycoprotein substrates identified in KB-3-1 adenocarcinoma cell line, qHTS therapeutic library screen (AID 1346986); conditions: KB-3-1 parental cells viability, CellTiter-Glo, 72 h; series mostly up to 44.5 µM; further: nearly all actives have a fitted effect of over 60% in size
Summary of the method: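 72 h cell-killing screen, 500 cells/well, CellTiter-Glo luminescence. Paired lines KB-3-1/KB-8-5-11; P-gp dependence checked by tariquidar co-treatment and HEK-293 MDR-19 versus empty-vector cells.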

[2] = NS1 protein of Zika virus - qHTS assay to identify small molecule inhibitors in human HEK 293 cells (AID 1347053); conditions: HEK293 ZIKV MR766 infection, NS1 TR-FRET, 24 h; series mostly up to 46.1 µM; further: nearly all actives have a fitted effect of over 55% in size; further: potency means the concentration at half of the fitted maximal effect
Summary of the method: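 TR-FRET signal from two anti-ZIKV NS1 antibodies quantified NS1 in HEK 293 cells 24 h after MR766 infection at MOI = 0.5; compounds were added 1 h before virus. Uninfected cells and infected cells defined the NS1 normalization range.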

[3] = qHTS for Inhibitors of the Functional Ribonucleoprotein Complex (vRNP) of Lassa (LASV) Arenavirus: LASV Primary Screen - GLuc reporter signal (AID 1347082; calls by dose curve; tested in HEK293 reporter line; further: nearly all actives have a fitted effect of over 60% in size; further: potency means the concentration at half of the fitted maximal effect); conditions: LASV minigenome vRNP, Gaussia luciferase reporter; series mostly up to 57.5 µM
[4] = qHTS for Inhibitors of the Functional Ribonucleoprotein Complex (vRNP) of Lassa (LASV) Arenavirus: Viability assay - alamar blue signal for LASV Primary Screen (AID 1347083; calls by dose curve; tested in HEK293 reporter line; further: nearly all actives have a fitted effect of over 80% in size; further: potency means the concentration at half of the fitted maximal effect); conditions: cell viability, alamar blue fluorescence (LASV minigenome counter-screen); series mostly up to 57.5 µM
[5] = qHTS for Inhibitors of the Functional Ribonucleoprotein Complex (vRNP) of Lymphocytic Choriomeningitis Arenaviruses (LCMV): Viability assay - alamar blue signal for LCMV Primary Screen (AID 1347085; calls by dose curve; tested in HEK293 reporter line; further: nearly all actives have a fitted effect of over 80% in size; further: potency means the concentration at half of the fitted maximal effect); conditions: alamar blue viability counter-screen, LCMV vRNP screen cells; series mostly up to 57.5 µM
[6] = biological target: Nucleoprotein (Lymphocytic choriomeningitis virus (strain Armstrong)) (UniProt P09992); assay: qHTS for Inhibitors of the Functional Ribonucleoprotein Complex (vRNP) of Lymphocytic Choriomeningitis Arenaviruses (LCMV): LCMV Primary Screen - GLuc reporter signal (AID 1347086; calls by dose curve; further: nearly all actives have a fitted effect of over 70% in size; further: potency means the concentration at half of the fitted maximal effect); conditions: LCMV minigenome vRNP cell assay, Gaussia luciferase reporter; series mostly up to 57.5 µM
[7] = P-glycoprotein substrates identified in KB-8-5-11 adenocarcinoma cell line, qHTS therapeutic library screen (AID 1346987); conditions: KB-8-5-11 (P-gp overexpressing) viability, CellTiter-Glo, 72 h; series mostly up to 44.5 µM; further: nearly all actives have a fitted effect of over 65% in size; further: potency means the concentration at half of the fitted maximal effect
Summary of the method: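 Luminescence from CellTiter-Glo, read 5 min after addition, quantified survival of KB-8-5-11 (P-gp-overexpressing) cells exposed to compounds for 72 h. AC50 was derived from concentration-response curves.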

[8] = Natriuretic polypeptide receptor (hNpr1) antagonism - Pilot counterscreen GloSensor control cell line (AID 1347045; calls by dose curve; further: potency means the concentration at half of the fitted maximal effect); conditions: HEK293 cGMP GloSensor cells, SNP-stimulated luminescence, 20 min; series mostly up to 38.3 µM
Summary of the method: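 Cells were first seeded and incubated overnight at 37C, then loaded with 2% GloSensor substrate for 2 h. Compounds were added for 30 min at room temperature, followed by a baseline read, 50 uM SNP and a final read after 20 min.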

[9] = biological target: Atrial natriuretic peptide receptor 1 (Homo sapiens) (UniProt P16066); assay: Natriuretic polypeptide receptor (hNpr1) antagonism - Pilot screen (AID 1347049; calls by dose curve;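 further: HEK293 cells with hNpr1 and GloSensor cGMP luciferase stimulated by 0.1 nM hNppA; agonist-evoked cGMP luminescence read 20 min after hNppA addition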); conditions: hNpr1 cells, antagonist mode cGMP read-out; series mostly up to 57.5 µM
Summary of the method: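 Cells expressing receptor plus cGMP biosensor are seeded and incubated overnight at 37C, then loaded with GloSensor reagent (2% final) at room temperature for 2 h. Library compounds go on for 30 min. A pre-read precedes agonist (hNppA, 0.1 nM final) and a 20-min readout.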

[10] = biological target: Atrial natriuretic peptide receptor 2 (Homo sapiens) (UniProt P20594); assay: Natriuretic polypeptide receptor (hNpr2) antagonism - Pilot subtype selectivity assay (AID 1347050; calls by dose curve); conditions: NPR2-expressing cells, cGMP antagonist-mode read-out; series mostly up to 38.3 µM
Summary of the method: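 Read-out: GloSensor luminescence (CCD imager), baseline vs post-stimulation. HEK293 cells expressing hNpr2; compounds pre-incubated 30-50 min at ambient temperature; hNppC 1 nM final, 20 min.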

[11] = biological target: T1, Tyrosine-protein phosphatase non-receptor type substrate 1 (Homo sapiens) + Leukocyte surface antigen CD47 (Homo sapiens) (UniProt P78324+Q08722); assay: CD47-SIRPalpha protein protein interaction - LANCE assay qHTS validation (AID 1347057; active means well fitted curve in the direction sought with a large enough effect in the signal ratio, with a control signal flat, not every such curve was filed as active; the % refers to the signal ratio); conditions: Recombinant CD47-His / biotin-SIRPalpha, TR-FRET ratio; series mostly up to 38.3 µM
Summary of the method: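 Inhibition of soluble CD47/SIRPalpha ectodomain association by titrated compounds, measured as 665/615 nm time-resolved FRET ratio after sequential 30 min room-temperature incubations.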

[12] = biological target: T1, Tyrosine-protein phosphatase non-receptor type substrate 1 (Homo sapiens) + Leukocyte surface antigen CD47 (Homo sapiens); assay: CD47-SIRPalpha protein protein interaction - HTRF assay qHTS validation (AID 1347058; active means well fitted curve in the direction sought with a large enough effect in the signal ratio, not every such curve was filed as active; the % refers to the signal ratio); conditions: TR-FRET HTRF CD47-His / biotin-SIRPalpha binding, ratio 665/615; series mostly up to 38.3 µM
Summary of the method: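 Soluble extracellular domains (6His-CD47, Avi-tag-biotinylated SIRPalpha) in PBS pH 7.4 with 0.05% IGEPAL CA-630. Compounds were preincubated 30 min at RT with CD47 and anti-His-Eu, then SIRPalpha and SAV-XL665 were added. TR-FRET 665/615 ratio.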

[13] = biological target: T1, Tyrosine-protein phosphatase non-receptor type substrate 1 (Homo sapiens) + Leukocyte surface antigen CD47 (Homo sapiens); assay: CD47-SIRPalpha protein protein interaction - Alpha assay qHTS validation (AID 1347059); conditions: AlphaScreen CD47-His/biotin-SIRPalpha binding, LOPAC; series mostly up to 38.3 µM;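 further: bead proximity luminescence from CD47 binding SIRPalpha after compound preincubation with SIRPalpha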
Summary of the method: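 In PBS (pH 7.4) with 0.05% IGEPAL CA-630, compound is preincubated with biotin-Avi-SIRPalpha ectodomain before His-CD47 ectodomain and affinity beads are added. Light-protected room-temperature incubations; AlphaScreen readout.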

[14] = biological target: Parathyroid hormone/parathyroid hormone-related peptide receptor (Homo sapiens) (UniProt Q03431); assay: qHTS for PTHR1 Agonists: Optimization Screen against the NCGC LOPAC library (AID 1347079); conditions: HEK293 GP2 PTHR1 GloSensor cAMP luminescence, 1 h; series mostly up to 57.1 µM;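 further: GloSensor cAMP luminescence in HEK-293 GP2 cells expressing human PTHR1 with IBMX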
Summary of the method: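 HEK-293 GP2 cells, PTHR1 + GloSensor cAMP; 3000 cells/well, o/n. Luciferin + IBMX 0.5mM each (stock), 1 hr 37C. Cpd titration, 1 hr 37C. Lum after 15 min RT. Ctrl M-PTH(1-15) top 10uM.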

[15] = Identifying Small Molecule Inhibitors of Pancreatic Cancer Stem Cells (SN12C, Adherent) (AID 1259358); conditions: viability/growth inhibition; series mostly up to 46.1 µM;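 further: cell survival measured after 48 h of compound exposure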; further: potency means the concentration at half of the fitted maximal effect
Summary of the method: (§1)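 After a 4 h attachment period, compounds were pinned into wells and cultures held 48 h under standard incubator conditions. Viability was then measured as CellTiter-Glo luminescence following 10 min at room temperature.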

[16] = Identifying Small Molecule Inhibitors of Pancreatic Cancer Stem Cells (Panc1, Adherent) (AID 1259362); conditions: Potency: viability; series mostly up to 46.1 µM; further: potency means the concentration at half of the fitted maximal effect
Summary of the method: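 Endpoint: ATP-based luminescence, 48 h drug exposure. Bortezomib at 9.2 uM final as full-kill control; DMSO vehicle as negative control; activity normalized between vehicle and cell-free wells.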

[17] = Identifying Small Molecule Inhibitors of Pancreatic Cancer Stem Cells (A278, Adherent) (AID 1259361); conditions: series mostly up to 46.1 µM;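 further: viability read after 48 h compound exposure; nearly all actives have a fitted effect of over 35% in size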
Summary of the method: as §1

[18] = Identifying Small Molecule Inhibitors of Pancreatic Cancer Stem Cells (A2780, Spheroid) (AID 1259357); conditions: Potency: A2780 spheroid viability; series mostly up to 46.1 µM;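 further: spheroids pre-formed over 14 days in stem cell medium on hydrogel; compound exposure lasted 48 h before the ATP luminescence read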
Summary of the method: (§2)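 Luminescent ATP readout (CellTiter-Glo) quantifies surviving cells after a 48 h drug incubation. Normalization uses DMSO wells as no inhibition and media-only wells as full inhibition; bortezomib served as positive control.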

[19] = Identifying Small Molecule Inhibitors of Pancreatic Cancer Stem Cells (SN12C, Spheroid) (AID 1259360); conditions: Potency: SN12C spheroid viability; series mostly up to 46.1 µM
Summary of the method: as §2

Nucleoprotein (Lymphocytic choriomeningitis virus (strain Armstrong)), sequence (P09992 whole entry, looked up): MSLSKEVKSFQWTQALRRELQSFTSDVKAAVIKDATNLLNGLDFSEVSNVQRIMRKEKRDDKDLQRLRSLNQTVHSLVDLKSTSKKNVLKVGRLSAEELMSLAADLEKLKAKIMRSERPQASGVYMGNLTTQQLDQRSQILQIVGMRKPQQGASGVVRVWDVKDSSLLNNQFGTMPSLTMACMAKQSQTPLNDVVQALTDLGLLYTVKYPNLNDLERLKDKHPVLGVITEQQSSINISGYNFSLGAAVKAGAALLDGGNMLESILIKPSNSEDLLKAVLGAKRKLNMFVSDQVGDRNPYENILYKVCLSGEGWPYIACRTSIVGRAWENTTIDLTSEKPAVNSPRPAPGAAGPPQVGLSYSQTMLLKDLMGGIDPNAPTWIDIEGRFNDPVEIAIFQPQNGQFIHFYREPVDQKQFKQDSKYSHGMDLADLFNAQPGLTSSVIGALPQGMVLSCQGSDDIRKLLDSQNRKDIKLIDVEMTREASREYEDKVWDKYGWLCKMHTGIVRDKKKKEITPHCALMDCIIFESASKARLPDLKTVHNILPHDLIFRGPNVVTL
Parathyroid hormone/parathyroid hormone-related peptide receptor (Homo sapiens), sequence (Q03431 whole entry, looked up): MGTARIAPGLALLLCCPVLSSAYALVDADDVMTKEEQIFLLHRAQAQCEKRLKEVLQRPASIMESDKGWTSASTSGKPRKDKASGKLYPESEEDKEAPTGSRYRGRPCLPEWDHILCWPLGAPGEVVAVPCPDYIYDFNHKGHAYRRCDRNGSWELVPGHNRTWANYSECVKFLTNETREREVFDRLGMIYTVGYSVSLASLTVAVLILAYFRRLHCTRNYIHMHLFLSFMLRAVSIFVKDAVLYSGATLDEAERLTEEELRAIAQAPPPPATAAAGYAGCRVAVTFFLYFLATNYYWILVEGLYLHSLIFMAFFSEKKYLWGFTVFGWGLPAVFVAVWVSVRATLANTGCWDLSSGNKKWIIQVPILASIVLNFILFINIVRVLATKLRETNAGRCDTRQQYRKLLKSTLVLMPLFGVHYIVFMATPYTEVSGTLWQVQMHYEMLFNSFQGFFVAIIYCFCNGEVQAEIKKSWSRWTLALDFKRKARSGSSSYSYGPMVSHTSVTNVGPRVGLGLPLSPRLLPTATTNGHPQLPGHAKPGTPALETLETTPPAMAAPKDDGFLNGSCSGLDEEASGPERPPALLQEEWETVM
T1 sequence (P78324 whole entry, looked up, the tested form may be a part): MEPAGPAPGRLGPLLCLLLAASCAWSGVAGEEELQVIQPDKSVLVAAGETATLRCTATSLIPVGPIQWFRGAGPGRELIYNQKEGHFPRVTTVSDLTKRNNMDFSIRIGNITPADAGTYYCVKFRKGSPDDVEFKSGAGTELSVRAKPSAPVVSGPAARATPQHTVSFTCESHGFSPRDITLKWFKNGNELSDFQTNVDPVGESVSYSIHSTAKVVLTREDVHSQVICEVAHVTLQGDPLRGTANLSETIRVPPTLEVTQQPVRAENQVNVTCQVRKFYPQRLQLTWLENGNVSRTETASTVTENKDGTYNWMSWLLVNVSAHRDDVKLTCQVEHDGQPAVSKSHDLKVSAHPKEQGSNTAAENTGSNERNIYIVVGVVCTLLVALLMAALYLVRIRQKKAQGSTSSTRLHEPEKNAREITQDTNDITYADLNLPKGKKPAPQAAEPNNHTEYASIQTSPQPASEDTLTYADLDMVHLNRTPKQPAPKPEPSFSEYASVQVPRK
T1 sequence (Q08722 whole entry, looked up, the tested form may be a part): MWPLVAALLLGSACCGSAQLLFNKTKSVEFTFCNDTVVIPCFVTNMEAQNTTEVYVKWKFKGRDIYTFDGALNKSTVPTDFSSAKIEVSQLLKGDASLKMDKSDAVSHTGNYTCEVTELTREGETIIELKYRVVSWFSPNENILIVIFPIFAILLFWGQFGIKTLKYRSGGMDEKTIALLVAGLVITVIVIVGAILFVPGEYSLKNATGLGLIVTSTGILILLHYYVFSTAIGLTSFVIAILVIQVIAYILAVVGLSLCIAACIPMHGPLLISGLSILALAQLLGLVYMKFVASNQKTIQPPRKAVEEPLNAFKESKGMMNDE
Atrial natriuretic peptide receptor 1 (Homo sapiens), sequence (P16066 whole entry, looked up): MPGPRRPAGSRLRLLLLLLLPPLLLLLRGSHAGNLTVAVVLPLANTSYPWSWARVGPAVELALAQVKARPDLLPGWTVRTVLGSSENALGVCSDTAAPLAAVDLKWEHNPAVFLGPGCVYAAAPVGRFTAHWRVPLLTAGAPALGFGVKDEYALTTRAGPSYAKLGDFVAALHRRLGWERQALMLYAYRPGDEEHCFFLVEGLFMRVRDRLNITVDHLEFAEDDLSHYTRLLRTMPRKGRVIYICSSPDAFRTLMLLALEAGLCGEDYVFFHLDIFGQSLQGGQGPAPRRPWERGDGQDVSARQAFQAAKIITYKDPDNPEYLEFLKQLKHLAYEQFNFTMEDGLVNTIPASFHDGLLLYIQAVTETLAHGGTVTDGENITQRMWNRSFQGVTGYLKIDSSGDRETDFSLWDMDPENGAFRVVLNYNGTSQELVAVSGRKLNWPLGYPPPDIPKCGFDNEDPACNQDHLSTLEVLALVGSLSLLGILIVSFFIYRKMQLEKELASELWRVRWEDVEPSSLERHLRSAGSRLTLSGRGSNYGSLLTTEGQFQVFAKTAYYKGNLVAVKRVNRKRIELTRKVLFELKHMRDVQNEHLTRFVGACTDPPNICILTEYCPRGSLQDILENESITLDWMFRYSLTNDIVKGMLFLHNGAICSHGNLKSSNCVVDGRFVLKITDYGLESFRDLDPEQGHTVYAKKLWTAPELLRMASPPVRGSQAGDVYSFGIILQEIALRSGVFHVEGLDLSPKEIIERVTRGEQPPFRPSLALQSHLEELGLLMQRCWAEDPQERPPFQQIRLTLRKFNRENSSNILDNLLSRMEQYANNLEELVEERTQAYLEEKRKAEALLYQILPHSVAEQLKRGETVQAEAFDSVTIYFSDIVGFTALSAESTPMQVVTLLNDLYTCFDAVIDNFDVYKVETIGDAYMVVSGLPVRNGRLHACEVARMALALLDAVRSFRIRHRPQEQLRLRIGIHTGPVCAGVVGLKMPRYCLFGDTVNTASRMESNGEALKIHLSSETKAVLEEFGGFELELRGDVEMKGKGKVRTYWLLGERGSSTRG
Atrial natriuretic peptide receptor 2 (Homo sapiens), sequence (P20594 whole entry, looked up): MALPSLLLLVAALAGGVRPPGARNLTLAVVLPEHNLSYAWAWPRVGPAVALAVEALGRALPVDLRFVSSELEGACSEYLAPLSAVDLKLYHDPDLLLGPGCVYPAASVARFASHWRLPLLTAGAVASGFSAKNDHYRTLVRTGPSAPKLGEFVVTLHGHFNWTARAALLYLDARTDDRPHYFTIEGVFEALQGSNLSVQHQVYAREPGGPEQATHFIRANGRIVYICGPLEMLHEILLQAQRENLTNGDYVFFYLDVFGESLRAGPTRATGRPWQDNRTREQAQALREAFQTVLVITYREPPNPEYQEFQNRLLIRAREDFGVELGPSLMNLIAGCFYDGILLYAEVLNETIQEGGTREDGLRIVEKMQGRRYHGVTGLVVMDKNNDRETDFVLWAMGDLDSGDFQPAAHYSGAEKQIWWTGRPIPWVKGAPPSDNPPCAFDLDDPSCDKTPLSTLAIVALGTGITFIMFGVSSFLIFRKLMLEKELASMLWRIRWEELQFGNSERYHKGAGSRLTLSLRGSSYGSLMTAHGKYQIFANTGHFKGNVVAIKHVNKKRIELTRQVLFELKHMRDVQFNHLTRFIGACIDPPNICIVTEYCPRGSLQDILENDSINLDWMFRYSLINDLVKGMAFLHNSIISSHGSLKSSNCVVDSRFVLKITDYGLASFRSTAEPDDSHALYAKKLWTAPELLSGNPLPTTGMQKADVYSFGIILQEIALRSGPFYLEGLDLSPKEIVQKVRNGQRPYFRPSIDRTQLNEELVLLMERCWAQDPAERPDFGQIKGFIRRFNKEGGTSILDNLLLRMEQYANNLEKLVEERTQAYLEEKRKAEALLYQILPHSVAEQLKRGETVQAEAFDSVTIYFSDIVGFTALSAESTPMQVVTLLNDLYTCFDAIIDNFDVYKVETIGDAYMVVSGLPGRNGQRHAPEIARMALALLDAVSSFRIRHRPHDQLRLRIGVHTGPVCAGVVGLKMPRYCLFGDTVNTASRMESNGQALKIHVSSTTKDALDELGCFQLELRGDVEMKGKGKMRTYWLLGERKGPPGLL

CCC(=O)OC1CCC2C3CCC4=CC(=O)CC[C@@]4(C)C3CC[C@]12C (stereo not given in full)
inactive: Potency [1] | Potency [2] | Potency [3] | Potency [4] | Potency [5] | Potency [6]

COC(=O)[C@@H](N)CCCN=C(N)N[N+](=O)[O-]
inactive: Potency [7] | Potency [8] | Potency [9] | Potency [10] | Potency [2] | outcome [11] | outcome [12] | Potency [13] | outcome [14] | Potency [6]

CCNC(=O)CC1N=C(c2ccc(Cl)cc2)c2cc(OC)ccc2-n2c(C)nnc21 (stereo not given)
inactive: Potency [1] | Potency [7]
active: Potency [4] 7.69 µM | Potency [5] 1.53 µM | Potency [6] 2.43 µM

O=C(N[C@H]1CN2CCC1CC2)c1ccc(Cl)cc1
inactive: Potency [1] | Potency [7] | Potency [8] | Potency [9] | Potency [10] | Potency [2] | outcome [11] | outcome [12] | Potency [13] | outcome [14] | Potency [3] | Potency [5] | Potency [6]

CC(=O)[O][Hg][c]1ccccc1
active: Potency [7] 0.259 µM

O=c1[nH]c2ccccc2n1C1CCN(Cc2ccc(-c3[nH]c4cc5ncnc5cc4nc3-c3ccccc3)cc2)CC1
inactive: Potency [1] | Potency [7] | Potency [5] | Potency [6]
active: Potency [2] 18.7 µM

CC(C)N(CCNC(=O)CN1CCCC1=O)C(C)C
inactive: Potency [1] | Potency [7] | Potency [2] | Potency [3] | Potency [4] | Potency [5] | Potency [6]

C[C@@H]1[C@H](O)[C@@H](C)C=CC=CCCC=CC=CC=CC=C[C@H](O[C@H]2O[C@@H](C)[C@H](O)[C@@H](N)[C@@H]2O)CC2O[C@](O)(C[C@@H](O)[C@H](O)CC[C@@H](O)C[C@@H](O)C[C@@H](O)CC(=O)O[C@H]1C)C[C@H](O)[C@H]2C(=O)O
inactive: Potency [1] | Potency [7] | Potency [2] | Potency [3] | Potency [4] | Potency [5] | Potency [6]

Cc1nc(-c2ccc(-c3ccc(C(=O)N4CCc5cc6c(cc54)C4(CCN(C)CC4)CO6)cc3)c(C)c2)no1
inactive: Potency [15] | Potency [7] | Potency [2] | Potency [3] | Potency [4] | Potency [5] | Potency [6]
active: Potency [16] 16.6 µM

COC1=C[C@@H]2[C@@H]3Cc4ccc(OC)c(O)c4[C@]2(CCN3C)CC1=O
inactive: Potency [1] | Potency [7] | Potency [2]
active: Potency [3] 19.3 µM | Potency [4] 19.3 µM | Potency [5] 21.7 µM | Potency [6] 6.11 µM

S=C(SSC(=S)N1CCCCC1)N1CCCCC1
inactive: Potency [7]

c1ccc(CCCN2CCN(CCOC(c3ccccc3)c3ccccc3)CC2)cc1
inactive: Potency [9] | Potency [10] | Potency [2] | outcome [11] | outcome [12] | Potency [13] | outcome [14] | Potency [3] | Potency [4] | Potency [5] | Potency [6]
active: Potency [7] 18.7 µM | Potency [8] 26.1 µM

CC(Cc1ccc(O)cc1)NCC(O)c1cc(O)cc(O)c1 (stereo not given)
inactive: Potency [7] | Potency [8] | Potency [9] | Potency [10] | Potency [2] | outcome [11] | Potency [13] | outcome [14] | Potency [3] | Potency [4] | Potency [5] | Potency [6]

Cc1ccccc1-n1c(Cn2cnc3c(N)ncnc32)nc2cccc(C)c2c1=O
inactive: Potency [16]
active: Potency [15] 18.7 µM | IC50 (viability decrease) [17] 18.7 µM | Potency [7] 0.59 µM | Potency [3] 8.63 µM | Potency [4] 1.53 µM | Potency [5] 1.93 µM

CC(=O)NCCc1c[nH]c2ccccc12
inactive: Potency [1] | Potency [7] | Potency [8] | Potency [9] | Potency [10] | outcome [11] | outcome [12] | Potency [13] | outcome [14] | Potency [3] | Potency [4] | Potency [5] | Potency [6]

c1ccc2c(CN3CCNCC3)cccc2c1
inactive: Potency [1] | Potency [7] | Potency [3] | Potency [4] | Potency [5] | Potency [6]

COc1ccc2c(c1)CN(C)CC2c1ccc(Cl)c(Cl)c1 (stereo not given)
active: Potency [4] 7.69 µM
inactive: Potency [1] | Potency [7] | Potency [2] | Potency [3] | Potency [5] | Potency [6]

O=C(Oc1ccc([N+](=O)[O-])cc1)N1CCC(C(O)(c2ccc3c(c2)OCO3)c2ccc3c(c2)OCO3)CC1
active: Potency [4] 24.3 µM | Potency [5] 3.06 µM
inactive: Potency [18] | Potency [15] | Potency [19] | Potency [16] | Potency [7] | Potency [2] | Potency [3] | Potency [6]

CC1=NN=C(c2ccc(N)cc2)c2cc3c(cc2C1)OCO3
inactive: Potency [1] | Potency [7] | Potency [8] | Potency [9] | Potency [10] | Potency [2] | outcome [11] | outcome [12] | Potency [13] | outcome [14] | Potency [3] | Potency [4] | Potency [5] | Potency [6]

Oc1ccc2c3c1O[C@H]1c4[nH]c5c(c4C[C@@]4(O)[C@@H](C2)N(CC2CC2)CC[C@]314)C[C@@]1(O)[C@H]2Cc3ccc(O)c4c3[C@@]1(CCN2CC1CC1)[C@H]5O4
inactive: Potency [1] | Potency [7] | Potency [8] | Potency [9] | Potency [10] | Potency [2] | outcome [11] | Potency [13] | outcome [14] | Potency [3] | Potency [4] | Potency [5] | Potency [6]
